# About 800 (0.24%) of roughly 340,000 compounds were called active. The full list was thinned out, with actives kept by preference. Unmarked numbers belong to inactive results.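 Rule for the calls: active = activation above the mean over all tested compounds plus 3 SD (cut at about 30% in these data); inactive = the rest.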
# Target: Troponin I, cardiac muscle (Homo sapiens) + Troponin T, cardiac muscle (Homo sapiens) + Troponin C, slow skeletal and cardiac muscles (Homo sapiens) (UniProt P19429+P45379+P63316)
# Experiment: calcium sensitizers of cardiac thin filaments – biochemical, IANBD-TnC fluorescence, EC20 calcium, primary screen (AID 493008);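 note: rise in fluorescence read as greater calcium sensitivity of cardiac thin filaments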
# Conditions: IANBD-labeled TnC RTF fluorescence at EC20 calcium; at 7.2 µM; active compounds read high; 0% EC20 calcium, 100% full calcium
row,Compound,activation
1,O=C(COC(=O)c1ccc(S(=O)(=O)Nc2ccccc2)cc1)NCC1CCCO1 (centres undefined),-3.25%
2,Cc1ccc(N(Cc2cc(=O)[nH]c3ccccc23)C(=O)CCl)cc1,-2.09%
3,CCCC1OC23CCCCC2C(C#N)(C#N)C1(C#N)C(=N)O3 (centres undefined),35% (active)
4,O=C(NC(=O)N1CCOCC1)c1ccccc1,-4.59%
5,Cc1ccc2[nH]c(=O)c(-c3nc4c(C)cccn4c3NCc3ccco3)cc2c1,-3.25%
6,CCOC(=O)/C(C#N)=C/c1ccc(OCC(=O)Nc2ccccc2)c(OC)c1,6.94%
7,COc1ccc(N(C(=O)CNC(=O)c2ccco2)C(C(=O)NCC2CCCO2)c2ccccc2)cc1Cl (centres undefined),-5.45%
8,COc1ccc(C(=O)Oc2ccc(-c3nnco3)cc2)cc1S(=O)(=O)N1CCOCC1,5.67%
9,Cc1ccccc1-n1nc(SCC(=O)O)sc1=S,-0.8%
10,O=C(CSc1nnc(C2CC2)n1Cc1ccccc1)Nc1cccnc1Cl,1.37%
11,OC1CCCN(c2ncnc3c2nnn3Cc2c(F)cccc2Cl)C1 (centres undefined),6.74%
12,COc1ccc(OC)c(S(=O)(=O)Nc2cccc(-c3ccc4nncn4n3)c2)c1,-5.2%
13,Nc1ncnc2c1ncn2[C@@H]1O[C@H](CNS(=O)(=O)c2ccc(-c3ccno3)s2)[C@@H](O)[C@H]1O,-2.32%
14,COc1ccc(C(=O)Nc2ccc(-n3nncc3C(C)(C)C)cc2)cc1,-5.43%
15,COc1ccc(C(=O)OCc2cc(=O)n3ccsc3n2)cc1F,-7.02%
16,Cc1ccc(CN2CCN(Cc3ccc4ncccc4c3)CC2CCO)cc1 (centres undefined),0.85%
17,O=C(O)/C=C/c1ccc(OCCCF)cc1,-2.79%
18,CCOC(=O)N1CCC(c2cc(=O)n(-c3ccccc3)[nH]2)CC1,2.7%
19,Cc1ccc2oc(=O)ccc2c1,-3.77%
20,C[n+]1ccc(/C=C/c2c[nH]c3ccccc23)cc1,154% (active)

row,Compound,activation
1,COCCCNC(=O)C1CCN(c2ccc(N3CCOCC3)nn2)CC1,1.09%
2,O=C(CC12CC3CC(CC(C3)C1)C2)Nc1ccc2c(c1)COC2=O,-1.12%
3,CCCNCc1cc(OCC)c(OCC(=O)Nc2ccccc2)cc1Br,4.49%
4,Cc1ccc(CNC(=O)c2cccc3c2C(=O)c2ccc(N4CCC(C)CC4)cc2S3(=O)=O)cc1,100% (active)
5,COc1ccc(CNCCCNCc2ccc(OC)c(OC)c2)cc1OC,0.94%
6,COc1ccccc1C(=O)Nc1nc2nc(-c3ccccc3)cc(=O)n2[nH]1,5.39%
7,COc1ccccc1N(CC(=O)Nc1ccc(C)cc1Cl)S(=O)(=O)c1cccs1,-7.85%
8,COC(=O)C[n+]1cccc2ccccc21,58.3% (active)
9,C=CC[C@H](CC(=O)NCCO)C(=O)N[C@@H](COC(=O)[C@@H](CC=C)Cc1ccc(F)cc1)Cc1c[nH]c2ccccc12,2.33%
10,C=CCC[C@@H](Cc1ccc(F)cc1)C(=O)OC[C@H](Cc1c[nH]c2ccccc12)NC(=O)[C@@H](CC=C)CC(=O)N(CCO)Cc1ccccc1,-0.54%
11,C=CCNc1nnc(SCC(=O)N2CCCCC2)c2ccccc12,33.8% (active)
12,Cc1ccsc1-c1cc(C(=O)O)c2c(ccc3ccccc32)n1,2.92%
13,CCCCNC(=O)Nc1c(C)cc(SC#N)cc1C,-8.62%
14,COc1ccc([N+](=O)[O-])cc1NC(=O)CC1SC(=Nc2cccc(C)c2C)N(/N=C(\C)c2ccc(C)cc2)C1=O (centres undefined),-1.84%
15,OC1CN=C2Sc3ccccc3N2C1 (centres undefined),-0.74%
16,Cc1cc(F)ccc1N1CCC(N2CCN(C)C(CCO)C2)CC1 (centres undefined),0.01%
17,Cc1nc([N+](=O)[O-])cn1CC(=O)Nc1ccc(Cl)cc1,0.6%
18,Cc1cccc(N(C(=O)Cc2cccs2)C(C(=O)NC2CCCC2)c2ccsc2)c1 (centres undefined),2.2%
19,Cc1cccc2cc3c(N)c(C(=O)N4CCCc5ccccc54)sc3nc12,44.8% (active)
20,CC1CCN(c2c(NCc3ccc(C(=O)NCc4ccccc4)cc3)c(=O)c2=O)CC1,13.9%

row,Compound,activation
1,O=S(=O)(Cc1nnnn1-c1ccc(Br)cc1)c1ccc(F)cc1,1.13%
2,CCn1cc(C(=O)N[C@@H](C)C(=O)NCCO)c(=O)c2cc3c(cc21)OCO3,0.57%
3,CCN1CCN(c2ccc(S(=O)(=O)N3CCCCC3)cc2NC(=O)c2cccc(NC(C)=O)c2)CC1,-0.39%
4,Cn1c(=O)c(=O)n(C)c2cc(S(=O)(=O)NCCN3CCN(c4ccccc4F)CC3)ccc21,-1%
5,Cc1ccccc1-n1c(C)cc(/C=C2\NC(=O)NC2=O)c1C,-2.97%
6,C/C(N)=C(/C#N)C(=O)COC(=O)C1=NN(c2ccccc2)C(=O)CC1,1.28%
7,Cc1nn(-c2ncccn2)c2c1C(=O)CC(C)(C)C2Br (centres undefined),1.48%
8,Oc1ccc2ccc3cccc[n+]3c2c1,720% (active)
9,CN(C)C(CNC(=O)c1ccc(S(=O)(=O)NCc2ccco2)cc1)c1ccccc1 (centres undefined),-0.95%
10,CCOc1ccc2oc(C(=O)N(CC)CC(=O)Nc3ccc(NC(C)=O)cc3)c(C)c2c1,-0.31%
11,Cc1cccc(NC(=O)CN2CCN(CC(=O)NCC3(N4CCCCC4)CCCCC3)CC2)c1C,-1.57%
12,N#C/C(=C\c1ccc(N2CCOCC2)o1)C(=O)N1CCOCC1,114% (active)
13,Cc1cc(OC(C)C(=O)NC2CC(C)(C)NC(C)(C)C2)c2c(C)cc(=O)oc2c1 (centres undefined),-6.45%
14,CCn1cc(C(=O)N2CC=C(c3ccccc3)CC2)c(=O)c2ccc(C)nc21,-3.54%
15,Oc1ccc(-c2nc3ccccc3nc2-c2ccc(O)cc2O)c(O)c1,2.23%
16,Cc1ccccc1NC(=O)CCNS(=O)(=O)c1ccc2[nH]c(=O)oc2c1,-6.99%
17,Cc1cccc(NC(=O)CSc2nc3c(c(=O)[nH]2)CCC3)c1C,5.1%
18,Cc1ccc(C2=CSC3=NS(=O)(=O)CCN23)cc1C,13.6%
19,CCCC(C)C(=O)Nc1ccc(NC(C)=O)cc1 (centres undefined),-2.2%
